# TDP1 block = TDP1 (human) enzyme inhibition; Q9NUW8; recombinant TDP1, AlphaScreen DNA substrate cleavage; Potency, µM (series often up to 130 µM), for the others: at the top dose activity change, negative = inhibition, most hits filed as inhibitors; 350,000 tested, 0.28% active; AID 485290; further: on the % scale 0 is the no-effect control and ±100 the full control effect; nearly all actives have a fitted effect of over 40% in size
#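 Enzyme-compound mixtures sat 15 min at room temperature, followed by a 5 min reaction with 15 nM final substrate and 10 min with AlphaScreen beads. Recombinant human Tdp1 was used at 1 nM final.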
# HP1b binding inh = inhibitors of HP1-beta chromodomain binding to methylated histone tails; AID 540317; 390,000 tested, 0.56% active; Potency, µM (top dose mostly 114 µM), for the others: at the top dose activity change, negative = inhibition, usual class: inhibitors; AlphaScreen HP1-beta / biotin-H3K9me3 peptide binding; P83916; further: nearly all actives have a fitted effect of over 70% in size
# Target sequence (P83916 whole entry, looked up): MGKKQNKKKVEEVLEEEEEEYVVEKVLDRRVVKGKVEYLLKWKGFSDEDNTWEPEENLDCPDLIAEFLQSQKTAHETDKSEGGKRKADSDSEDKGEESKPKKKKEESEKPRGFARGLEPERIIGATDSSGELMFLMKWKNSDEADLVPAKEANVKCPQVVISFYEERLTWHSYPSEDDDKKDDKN
#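 HP1-beta protein (50 nM final) preincubated 30 min at room temperature with biotinylated H3(1-18)K9me3 peptide (50 nM) in PBS pH 7.4, 0.01% Tween-20, then compound added for 30 min. AlphaScreen streptavidin donor/nickel chelate acceptor beads (10 ug/mL final), 30 min dark, luminescence read.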
# BAZ2B inh = BAZ2B (human) inhibition; Q9UIF8; AID 504333; Potency, µM (doses to about 114 µM), without a hit: top-dose activity change, negative = inhibition, most hits filed as inhibitors; AlphaScreen BAZ2B-H3K14Ac peptide displacement; 360,000 tested, 4.4% active; further: on the % scale 0 is the no-effect control and ±100 the full control effect; nearly all actives have a fitted effect of over 60% in size
#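 AlphaScreen displacement of biotin-H3(5-23)K14Ac peptide (50 nM final) from BAZ2B (50 nM final) in PBS pH 7.4, 0.01% Tween-20; complex preformed 30 min RT, then compounds (top 110 uM) 30 min RT, beads 20 min dark.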
# Sfp inh = Sfp phosphopantetheinyl transferase inhibition; Q9F4F7; Biochemical Sfp PPTase activity, qHTS; Potency, µM, for the others: largest response in the series, negative = inhibition, most hits filed as inhibitors; 310,000 tested, 3.5% active;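 further: the enzyme is Sfp with the accession as filed and its product quenches rhodamine fluorescence; 0% = enzyme reaction without inhibitor and -100% = no enzyme wells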
#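 With Hepes-Na pH 7.6 buffer containing 10 mM MgCl2, Sfp (15 nM) modified BHQ-2-YbbR (12.5 uM) using rhodamine-CoA (5 uM). Two reads 30 minutes apart at 525/598 nm yielded each well's rate.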
# G9a inh = inhibitors of human histone lysine methyltransferase G9a; Q96KQ7; G9a H3K9 monomethylation, AlphaScreen, 2 h; Potency, µM (doses to about 102 µM), without a hit: at the highest dose activity, negative = inhibition, actives largely listed as inhibitors; 350,000 tested, 8.8% active; AID 504332; further: on the % scale 0 is the no-effect control and ±100 the full control effect; nearly all actives have a fitted effect of over 75% in size
# Target sequence (Q96KQ7 913-1193 limits assumed): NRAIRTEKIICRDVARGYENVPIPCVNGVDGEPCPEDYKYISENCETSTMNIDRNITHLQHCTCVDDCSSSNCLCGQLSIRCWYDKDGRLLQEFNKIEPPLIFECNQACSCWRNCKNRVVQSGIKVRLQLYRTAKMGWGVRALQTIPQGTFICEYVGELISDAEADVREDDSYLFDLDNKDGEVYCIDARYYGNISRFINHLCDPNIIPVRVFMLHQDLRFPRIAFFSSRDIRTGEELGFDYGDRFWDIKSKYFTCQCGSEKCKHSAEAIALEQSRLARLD
#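 G9a (20 nM) preincubated 15 min RT with compounds, then 500 nM biotinylated H3K9 peptide and 20 uM SAM added; 2 h RT reaction. Monomethyl-H3K9 product detected by AlphaScreen with anti-H3K9me1 antibody, streptavidin donor and anti-rabbit IgG acceptor beads.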
# JMJD2A Tudor inh = inhibitors of human JMJD2A Tudor domain; O75164; AlphaScreen JMJD2A-Tudor / H3K4me3 peptide binding; Potency, µM (doses to about 114 µM), for inactives: at the highest dose activity change, negative = inhibition, most hits filed as inhibitors; 390,000 tested, 4.4% active; further: on the % scale 0 is the no-effect control and ±100 the full control effect; nearly all actives have a fitted effect of over 50% in size
# * hit, by the source's call; ? = inconclusive; . = no result given; ! = not confirmed by another sample; [ ] = dose if it differs, or a comment. The list is not random: actives were taken first. Their share in the collection is about 12%. The call rests on the fitted dose curve; in most records, active means well fitted curve in the direction sought with a large enough effect; inconclusive means small, poorly fitted or top-dose-only effect, or another doubt; inactive means no such curve, though single readings can be large; an effect the other way counts as inactive or inconclusive. Potency means the concentration at half of the fitted maximal effect.
SMILES,TDP1 block,HP1b binding inh,BAZ2B inh,Sfp inh,G9a inh,JMJD2A Tudor inh
COc1ccc(C)cc1NCc1ccc([N+](=O)[O-])cc1,.,?,39.8µM*,4.7%,-0.8%[0.501 µM],50.1µM*
O=C(Cn1cncn1)N/N=C/c1cc([N+](=O)[O-])ccc1O,9.9%,35.3%,22.4µM*,25.5%,20.2%[59 µM],25.1µM*
CCCCNC(=O)CCC(=O)N1CCN(C(c2ccccc2)c2ccccc2)CC1,2.2%,68.7%,79.4µM*,20.1%,2.3%,-0.7%
COc1ccc(/C=C/C2=CC(C)(C)NC(=S)N2)cc1OC,8.1%,15.7%,.,13.3%,44.7µM*,-35.5%
C[N+](C)(C)CC(=O)N/N=C/c1c2ccccc2cc2ccccc12,-0.2%,42.1%,56.2µM*,-2.1%,35.5µM*,?
CC(=O)c1cccc(NC(=S)NC(=O)c2ccc(Cl)cc2)c1,5.5%,14.1%,-3.2%,-25.7%,-11.9%[59 µM],?
COc1cc(-c2ccc3ncnc(N(C)Cc4csc(C)n4)c3c2)cc(OC)c1OC,.,.,.,.,.,-20.6%
CCOCCCNCc1ccc(OCc2ccccc2Cl)cc1,5.3%,27.5%,7.6%,10.0%,4.5%[59 µM],-1.4%
O=[N+]([O-])c1ccccc1/C=N/N1CCN(c2ccccn2)CC1,11.7%,-11.2%,12.6µM*,4.6%,?,?
CCOC(=O)C1CCCN(C/C=C/c2ccccc2)C1 (centres undefined),.,?,?,-11.1%,39.8µM*,22.4µM*
CN(CCCNC(=O)c1cc2c(Cl)nc3ccccc3c2s1)Cc1ccccc1,8.0%,8.5%,?,79.4µM*,?,?
CC(C)=C1C2C=CC1C1C(=O)N(c3ccc4c(c3)OCO4)C(=O)C21 (centres undefined),5.2%,55.1%,-5.3%,?,10µM*,-14.1%
CCCCCC(=O)Nc1nc(C)c(-c2csc(Nc3ccccc3OC)n2)s1,8.8%,-12.3%,?,-11.5%,?,?
CCCN(CCC)CCCNC(=O)C1CCN(S(=O)(=O)c2cccc3nsnc23)CC1,0.7%,42.0%,-4.9%,7.2%,-11.3%,-13.4%
CC(Cl)OC(=O)Nc1cccc2cccnc12 (centres undefined),2.7%,20.7%,.,.,.,?
Nc1ncnc2c1ncn2[C@@H]1O[C@H](COP(=O)(O)OP(=O)(O)OP(=O)(O)OP(=O)(O)OC[C@@H]2O[C@H](n3cnc4c(N)ncnc43)[C@@H](O)[C@H]2O)[C@@H](O)[C@H]1O,4.9%,.,.,11.8%,25.1µM*!,.
CCOC(=O)C1CCN(C(=O)Cn2cnc3sc(C)c(S(=O)(=O)N4CCOCC4)c3c2=O)CC1,7.5%,24.7%,-10.6%,19.2%,15.3%,-3.5%
CC(=O)Nc1c(O)c2ccccc2[nH]c1=O,6.0%,47.2%,2.0%,17.8µM*,50.1µM*,10.8%
CSCCC(NC(=O)c1ccc(C(C)(C)C)cc1)C(=O)O (centres undefined),0.0%,55.8%,-13.9%,24.4%,20.6%[0.0925 µM],3.0%
O=C(N/N=C/c1ccc(N2CCOCC2)o1)c1ccccc1[N+](=O)[O-],5.3%,-3.2%,-1.0%,15.8µM*,?,?
COc1cc(C(=O)NNC(=O)CSc2nnc3ccccn23)cc(OC)c1OC,0.4%,23.1%,0.0%,.,-60.5%[59 µM],-12.4%
Nc1ccc2nc(-c3cccc(-c4nc5ccc(N)cc5[nH]4)n3)[nH]c2c1,.,?,25.1µM*,31.6µM*,11.2µM*,44.7µM*
CCN(CC(=O)Nc1c(F)cccc1F)C(=O)c1cccc(S(=O)(=O)N2CCc3ccccc3C2)c1,.,3.1%,6.5%,.,26.2%[0.501 µM],-14.5%
CC(C)Oc1cccc(C(=O)C2CCCN(C(=O)CCn3cnnn3)C2)c1 (centres undefined),2.6%,48.6%,-7.2%,7.7%,.,-9.9%

# Screens from PubChem BioAssay.
